Results from ChEMBL document CHEMBL3433997, “St. Jude Leishmania screening dataset” (2016).

target: Glucose transporter (Leishmania mexicana) (UniProt O61059); test: ST_JUDE_LEISH: Cytotoxicity at 2uM final concentration against transgenic Leishmania Mexicana promastigotes LmGT2 that are glucose transport deficient and complemented with the L. Mexicana glucose transporter 2. Activity is measured by DNA content using SYBR green in vitro; assay type: functional

SMILES | inhibition
O=C(/C=C/c1ccc(Cl)c(Cl)c1)NCCCCCN1CCC(NC(=O)NCCc2ccccc2)CC1 | -3.26%
CCCCn1c(-c2ccco2)nc2c(c(=O)c3ccccc3n2C)c1=O | 4.14%
CN(C)c1ccc(CN2CCC(CNC(=O)c3cc(-c4ccccc4F)cs3)C2)cc1 (stereo not given) | 2.12%
CCOC(=O)c1c[nH]c2c(ccc3ccccc32)c1=O | 5.93%
COc1ccc2nccc([C@@H](O)CN3CCC(NCc4cc5ccccc5cn4)CC3)c2n1 | 7.09%
CCOc1ccc2c(=NN=Cc3ccc(OC)c(OC)c3)cc(C)[nH]c2c1 | -0.04%
C=CC(C)C1OC(=O)c2cc(OC)cc(OC)c21 (stereo not given) | 86.8%
O=S(=O)(NC1CCCCN(Cc2ccccc2O)C1)c1ccc(C(F)(F)F)cc1 (stereo not given) | 0.86%
CNC(=O)c1cnc(Nc2ccc(N3CCN(C)CC3)cc2)nc1Nc1cccc(OC(C)C)c1 | -7.72%
CCCCN(CCCC)CCCN(CCCN(CCCC)CCCC)c1cc(C)nc(Nc2ccc3cc(Br)ccc3c2)n1 | 6.68%
O=S(=O)(c1cccc(C(F)(F)F)c1)N1CCC(CO)(Cc2cccc(C(F)(F)F)c2)CC1 | 7.55%
O=S(=O)(Nc1ccc(CCN2CCC(N3CCCCC3)CC2)cc1)c1ccc(Cl)cc1 | 2.94%
c1ccc(C2=NN=C(c3ccccn3)C3C4CC(C23)C2C3CC(c5ccccc53)C42)nc1 (stereo not given) | 1.22%
O=C(/C=C/c1ccc(Cl)c(Cl)c1)NCCCCCN1CCCC(C(=O)Nc2ccc(F)c(Cl)c2)C1 (stereo not given) | 4.87%
CCCCCCN1CCN(Cc2cccc(NC(=O)c3cccc(OCC)c3)c2)CC1 | 13.1%
O=C(Nc1ccccc1)N(Cc1ccc(-c2cccc(CNCc3ccc4c(c3)OCO4)c2)cc1)C1CCN(Cc2ccccc2)CC1 | 2.9%
CCCCN1CCN(CCCNc2c3ccccc3nc3ccccc23)CC1 | 55.3%
Oc1ccc2[nH]c(-c3ccc(F)cc3F)nc2c1CN1CCC(O)(c2ccccc2)CC1 | 0.37%
O=C(Nc1cccc(CN2CCCN(Cc3ccsc3)CC2)c1)c1ccc(Cl)c(Cl)c1 | -2.87%
C=C[C@]1(C)C[C@@H](OC(=O)NC(=O)CCCS(=O)(=O)c2nnc(C)s2)[C@]2(C)[C@H](C)CC[C@]3(CCC(=O)[C@H]32)[C@@H](C)[C@@H]1O | 6.8%

SMILES | inhibition
O=C(Nc1ccc(-c2cccc(-c3nc4ccccc4[nH]3)c2)cc1)c1cnn2cccnc12 | -0.16%
Cc1ccccc1Oc1ccc(Nc2ccnc(Nc3cccc(C(N)=O)c3)n2)cc1C(F)(F)F | 1.52%
CS(=O)(=O)NCCCNCc1ccc(-c2cccc(-c3nc4cc(F)ccc4[nH]3)c2)cc1 | -0.29%
Cc1cc(NC2CCN(CC3CCCCC3)C2)nc(Nc2ccc(Br)cc2)n1 (stereo not given) | 0.66%
CN(C)CCNC(=O)N1CCCN(c2ncnc3cc(-c4ccccc4)sc23)CC1 | 6.1%
C#CCN(Cc1cc2c(=O)[nH]c(N)nc2cc1C)c1ccc(C(=O)N[C@@H](CCC(=O)O)C(=O)O)cc1 | 8.07%
Cn1cncc1C(=O)Nc1cccc(-c2csc(-c3nc4ccccc4[nH]3)c2)c1 | 2.3%
NC(=O)c1cccc(C(=O)Nc2cccc(-c3cccc(-c4nc5cc(F)ccc5[nH]4)c3)c2)c1 | -0.72%
CCOc1ccc(-c2nc(NC(=O)COc3ccc(OC)cc3)sc2C)cc1 | 10.1%
NC(=O)c1ccccc1OCC(=O)Nc1cccc(-c2cccc(-c3nc4ccccc4[nH]3)c2)c1 | -4.32%
O=C(O)C[C@H](NC(=O)[C@@H]1CCCN1C(=O)c1cccc(-c2ccc(Cl)c(Cl)c2)c1)C(=O)O | 1.61%
N=C(NCCc1ccc(Cl)cc1)c1ccc(Cl)c(Cl)c1 | 1.15%
CCN(Cc1ccc(-c2ccc(C(F)(F)F)cc2)cc1)C(=O)Cn1c(SCc2cccc(F)c2F)cc(=O)c2cc(CN3CCCCC3)ccc21 | 5.02%
O=C(c1ccc(-c2cccc(-c3nc4cc(C(F)(F)F)ccc4[nH]3)c2)cc1)N1CCCCC1CN1CCC(O)C1 (stereo not given) | 0.17%
NOCCCOc1ccccc1 | 0.73%
CC(C)(C)c1ccc(CN2CCC(NC(=O)c3cc(-c4cccc(C(F)(F)F)c4)cs3)C2)cc1 (stereo not given) | 1.98%
COc1ccc(C2CC(=O)C3=C(C2)NC(C)=C(C(=O)OC2CCCC2)C3c2cccc(O)c2)cc1OC (stereo not given) | 0.17%
Nc1ccc(-c2csc(Nc3ccncc3)n2)cc1 | 2.21%
CC1(C)N=C(N)N=C(N)N1OCc1cccc(C#N)c1 | 1.5%
N=C1NC(c2ccccc2)(c2ccccc2)C(=O)N1CC=Cc1ccccc1 | 4.83%
